About 83,000 compounds went through this panel and 20% of them were active in at least one assay; those are over-represented in the sample as a whole.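 Interpretation: 100, growth as untreated; towards 0, rising growth inhibition; 0, no net growth; 0 to -100, cell death. Compounds scoring below 10 were considered active.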 Calls of active or inactive are those of the source.
These molecules were tested on UACC-257 melanoma (assay: NCI-60 one-dose screen, 48 h (100 = growth as untreated, 0 = no growth, -100 = all killed)). Details: 10 µM unless noted.

Structure (SMILES)	growth
O=C1C=Cc2ncccc2C1=O	88.1% (inactive)
COc1cc2c(cc1OC)C(=O)/C(=C/c1cc(-c3ccc4c(c3)OCO4)n[nH]1)C2	77.1% (inactive)
CCN(CC)CCCCCCNc1ccnc2cc(Cl)ccc12	102% (inactive)
COC(c1ccccc1)(c1ccccc1)c1ccccc1	122% (inactive)
CC(CNc1nc(Nc2ccc(Cl)c(Cl)c2)nc(C(Cl)(Cl)Cl)n1)N(C)C (stereo not given)	-8.37% (active)
COc1cccc2c1C(=O)c1c(O)c3c(c(O)c1C2=O)C[C@@](O)(C(=O)CO)C[C@@H]3OC1C[C@H](N)[C@H](O)[C@H](C)O1 (stereo not given in full)	-35% (active)
NC(=O)[C@@H]1CC2CCC1C2 (stereo not given in full)	111% (inactive)
COc1cc2[nH]c(C(=O)c3cc(OC)c(OC)c(OC)c3)c(N)c2cc1C#CCO	71.2% (inactive)
CN(C)c1ccc(N=C2C=CC(=O)C=C2)cc1	119% (inactive)
COc1ccc(C(=O)c2cc(OC)c(OC)c(OC)c2)cc1/C=C/C(=O)c1cc(OC)c(OC)c(OC)c1	81.6% (inactive)
Nc1c(C(=O)Nc2cccc(Br)c2)sc2nc3c(cc12)C(=O)CCC3	68% (inactive)
O=C1NC(=Nc2ccc(S(=O)(=O)Nc3nccs3)cc2)S/C1=C\c1coc2ccccc2c1=O	105% (inactive)
COc1ccc(C(=O)/C=C/c2cc(-c3cc(OC)c(OC)c(OC)c3)n[nH]2)cc1OC	24.6% (inactive)
COc1cc2[nH]c(C(=O)c3cc(OC)c(OC)c(OC)c3)c(N)c2cc1C#CC1CC1	67.9% (inactive)
O=C(NC1=CC(=O)c2ccccc2C1=O)c1ccccc1	-4.63% (active)
COC(=O)c1cc(=O)nc(N/N=C/c2ccc(C)cc2)s1	97.5% (inactive)
COc1cc(C(=O)/C=C/c2cc(-c3ccc4c(c3)OCO4)n[nH]2)cc(OC)c1OC	76.5% (inactive)
O=C(/C=C\c1ccc2c(c1)OCO2)/C=C/c1ccc2c(c1)OCO2	98.2% (inactive)
COc1cc(-c2cc(-c3nc4cc(Cl)c(Cl)cc4[nH]3)[nH]n2)cc(OC)c1OC	88% (inactive)

Structure (SMILES)	growth
COC1=C(Br)C(=O)C(OC)=C(Br)C1=O	94.4% (inactive)
COc1ccc2c(c1)C/C(=C\c1cc(-c3ccc4c(c3)OCO4)n[nH]1)C2=O	103% (inactive)
CC(C)(C)c1ccc(OP(=S)(N/N=C/c2ccccc2O)Oc2ccc(C(C)(C)C)cc2)cc1	59.8% (inactive)
OCC12CCCC(CO)(COC1)C2O (stereo not given)	100% (inactive)
COc1ccc(-c2cc(/C=C/C(=O)c3ccc(N)cc3)[nH]n2)cc1	58.9% (inactive)
O=c1c(CNc2ccc(S(=O)(=O)Nc3ncccn3)cc2)coc2ccccc12	108% (inactive)
NC(Cc1ccc(O)cc1)C(=O)N/N=C/c1ccccc1O (stereo not given)	101% (inactive)
COc1ccc2c(c1)C/C(=C\c1cc(-c3cc(OC)c(OC)c(OC)c3)n[nH]1)C2=O	97.3% (inactive)
O=c1c(CNc2ccc(S(=O)(=O)Nc3nccs3)cc2)coc2ccccc12	106% (inactive)
Nc1c(C(=O)Nc2cccc(Cl)c2)sc2ncc(Cl)cc12	100% (inactive)
CCN(CC)CCCCCNc1cc(OC(=O)c2ccccc2)cc2cccnc12	120% (inactive)
Fc1ccc2nc(-c3cc(-c4ccc5c(c4)OCO5)n[nH]3)[nH]c2c1	84.9% (inactive)
C#Cc1cc2c(N)c(C(=O)c3cc(OC)c(OC)c(OC)c3)[nH]c2cc1OC	70.5% (inactive)
Cc1cc(Cl)c2c(N(C)C)cccc2n1	102% (inactive)
COc1ccc(/C=C2\N=C(c3ccccc3)N(c3cc(OC)c(OC)cc3C(=O)N3N=C(C)CC3=O)C2=O)cc1	128% (inactive)
COc1ccc2nc(-c3c(-c4ccccc4)nc4ncccn34)[nH]c2c1	105% (inactive)
O=C1C=C(C(O)c2ccc(O)cc2)C(=O)c2ccccc21 (stereo not given)	107% (inactive)
NS(=O)(=O)c1ccc(CCNC(=O)/C=C/c2ccc(Cl)cc2)cc1	104% (inactive)

What follows are molecules tested on M14 melanoma in the same assay as above. Details: 10 µM unless noted.

Structure (SMILES)	growth
O=C1C=Cc2ncccc2C1=O	95.5% (inactive)
COc1cc2c(cc1OC)C(=O)/C(=C/c1cc(-c3ccc4c(c3)OCO4)n[nH]1)C2	5.68% (active)
CCN(CC)CCCCCCNc1ccnc2cc(Cl)ccc12	38% (inactive)
COC(c1ccccc1)(c1ccccc1)c1ccccc1	136% (inactive)
CC(CNc1nc(Nc2ccc(Cl)c(Cl)c2)nc(C(Cl)(Cl)Cl)n1)N(C)C (stereo not given)	-60.6% (active)
COc1cccc2c1C(=O)c1c(O)c3c(c(O)c1C2=O)C[C@@](O)(C(=O)CO)C[C@@H]3OC1C[C@H](N)[C@H](O)[C@H](C)O1 (stereo not given in full)	-71.6% (active)
NC(=O)[C@@H]1CC2CCC1C2 (stereo not given in full)	118% (inactive)
COc1cc2[nH]c(C(=O)c3cc(OC)c(OC)c(OC)c3)c(N)c2cc1C#CCO	7.42% (active)
CN(C)c1ccc(N=C2C=CC(=O)C=C2)cc1	95.6% (inactive)
COc1ccc(C(=O)c2cc(OC)c(OC)c(OC)c2)cc1/C=C/C(=O)c1cc(OC)c(OC)c(OC)c1	81.4% (inactive)
Nc1c(C(=O)Nc2cccc(Br)c2)sc2nc3c(cc12)C(=O)CCC3	35.7% (inactive)
O=C1NC(=Nc2ccc(S(=O)(=O)Nc3nccs3)cc2)S/C1=C\c1coc2ccccc2c1=O	105% (inactive)
COc1ccc(C(=O)/C=C/c2cc(-c3cc(OC)c(OC)c(OC)c3)n[nH]2)cc1OC	-7.08% (active)
COc1cc2[nH]c(C(=O)c3cc(OC)c(OC)c(OC)c3)c(N)c2cc1C#CC1CC1	22% (inactive)
O=C(NC1=CC(=O)c2ccccc2C1=O)c1ccccc1	33.9% (inactive)
COC(=O)c1cc(=O)nc(N/N=C/c2ccc(C)cc2)s1	99.1% (inactive)
COc1cc(C(=O)/C=C/c2cc(-c3ccc4c(c3)OCO4)n[nH]2)cc(OC)c1OC	81.4% (inactive)
O=C(/C=C\c1ccc2c(c1)OCO2)/C=C/c1ccc2c(c1)OCO2	40% (inactive)
COc1cc(-c2cc(-c3nc4cc(Cl)c(Cl)cc4[nH]3)[nH]n2)cc(OC)c1OC	62.3% (inactive)

Structure (SMILES)	growth
COC1=C(Br)C(=O)C(OC)=C(Br)C1=O	105% (inactive)
COc1ccc2c(c1)C/C(=C\c1cc(-c3ccc4c(c3)OCO4)n[nH]1)C2=O	97.2% (inactive)
CC(C)(C)c1ccc(OP(=S)(N/N=C/c2ccccc2O)Oc2ccc(C(C)(C)C)cc2)cc1	77.7% (inactive)
OCC12CCCC(CO)(COC1)C2O (stereo not given)	97.6% (inactive)
COc1ccc(-c2cc(/C=C/C(=O)c3ccc(N)cc3)[nH]n2)cc1	23% (inactive)
O=c1c(CNc2ccc(S(=O)(=O)Nc3ncccn3)cc2)coc2ccccc12	99.2% (inactive)
NC(Cc1ccc(O)cc1)C(=O)N/N=C/c1ccccc1O (stereo not given)	98.7% (inactive)
COc1ccc2c(c1)C/C(=C\c1cc(-c3cc(OC)c(OC)c(OC)c3)n[nH]1)C2=O	100% (inactive)
O=c1c(CNc2ccc(S(=O)(=O)Nc3nccs3)cc2)coc2ccccc12	104% (inactive)
Nc1c(C(=O)Nc2cccc(Cl)c2)sc2ncc(Cl)cc12	88.2% (inactive)
CCN(CC)CCCCCNc1cc(OC(=O)c2ccccc2)cc2cccnc12	101% (inactive)
Fc1ccc2nc(-c3cc(-c4ccc5c(c4)OCO5)n[nH]3)[nH]c2c1	49.5% (inactive)
C#Cc1cc2c(N)c(C(=O)c3cc(OC)c(OC)c(OC)c3)[nH]c2cc1OC	19.9% (inactive)
Cc1cc(Cl)c2c(N(C)C)cccc2n1	92% (inactive)
COc1ccc(/C=C2\N=C(c3ccccc3)N(c3cc(OC)c(OC)cc3C(=O)N3N=C(C)CC3=O)C2=O)cc1	97.9% (inactive)
COc1ccc2nc(-c3c(-c4ccccc4)nc4ncccn34)[nH]c2c1	107% (inactive)
O=C1C=C(C(O)c2ccc(O)cc2)C(=O)c2ccccc21 (stereo not given)	79.5% (inactive)
Cc1ccc(-c2nc3ccc(Cl)cc3c(=O)n2N2C(=O)CSC2c2ccccc2Cl)cc1 (stereo not given)	71.4% (inactive)
NS(=O)(=O)c1ccc(CCNC(=O)/C=C/c2ccc(Cl)cc2)cc1	99.2% (inactive)
